Only some compounds are listed: those with a hit (about 1.7% of all), similar ones and a draw of the others.
GLP-1R inv ag: GLP-1 receptor (human) inverse agonism; Potency, µM (top dose mostly 38.3 µM), for the others: at the highest dose activity change, negative = inhibition, actives largely listed as inhibitors; HEK293 GLP-1R CRE-luciferase, luminescence, 24 h; GLP-1R form is constitutively active; 410,000 compounds, 1.6% hits; further: on the % scale 0 is the no-effect control and ±100 the full control effect; nearly all actives have a fitted effect of over 55% in size
Target sequence (P43220 whole entry, looked up): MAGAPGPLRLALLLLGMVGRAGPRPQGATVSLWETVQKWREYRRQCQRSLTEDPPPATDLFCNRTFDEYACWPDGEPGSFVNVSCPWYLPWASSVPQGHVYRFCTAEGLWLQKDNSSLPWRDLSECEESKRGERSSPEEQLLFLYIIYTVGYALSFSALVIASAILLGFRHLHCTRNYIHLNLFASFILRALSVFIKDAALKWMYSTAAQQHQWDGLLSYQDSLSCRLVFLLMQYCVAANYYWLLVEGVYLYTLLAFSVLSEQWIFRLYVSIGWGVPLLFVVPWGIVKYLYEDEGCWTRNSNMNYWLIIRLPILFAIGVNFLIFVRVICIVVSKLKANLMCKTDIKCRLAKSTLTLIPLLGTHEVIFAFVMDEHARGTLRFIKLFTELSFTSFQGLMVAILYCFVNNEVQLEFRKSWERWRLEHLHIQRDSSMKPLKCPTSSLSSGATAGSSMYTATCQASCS
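Readout was luciferase luminescence, measured 12 min after detection reagent at room temperature. Beforehand, GLP-1R reporter HEK293 cells had sat 12 h, then received compounds for 24 hr at 37 deg C.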
PTHR1 agonist: activates the human parathyroid hormone receptor PTHR1. 410,000 compounds, 0.075% hits. Potency, µM (series often up to 115 µM), inactives show at the highest dose activation, most hits filed as activators. HEK293 GP2 PTHR1 cells, GloSensor cAMP luminescence, 1 h. Q03431; further: nearly all actives have a fitted effect of over 55% in size
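HEK-293-derived GP2 cells expressing PTHR1 and a GloSensor cAMP reporter, 3,000/well, plated overnight, given luciferin plus IBMX (each 0.5 mM as added) for 1 h at 37 °C, then compound for 1 h at 37 °C. Luminescence was read after 15 min at room temperature.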
HEK293 tox: cytotoxicity in counter-screen for GLP-1R inverse agonists. 410,000 compounds, 0.13% hits. Potency, µM (top dose mostly 38.3 µM), inactives show at the top dose activity change, negative = inhibition, usual class: inhibitors. HEK293 cAMP-luciferase reporter cells, luminescence, 24 h;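 further: loss of luciferase light is scored as toxicity; on the % scale 0 is the no-effect control and ±100 the full control effect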
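MLSMR compounds, 24 hr on cells at 37 deg C/5% CO2; luminescence after luciferase reagent (12 min RT). Inhibition counted as the undesired cytotoxic outcome.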
GLP1R ag: GLP-1 receptor (human) agonism | HEK293 GLP-1R CRE-luciferase, luminescence, 4-6 h; cells express a hypersensitive GLP-1R form | Potency, µM (series often up to 45.6 µM), without a hit: at the highest dose activation, most hits filed as activators | 380,000 compounds, 0.007% hits | AID 624172; further: % of control where 0% means no effect
* = called active by the depositor; i = inactive; ? = inconclusive; . = no result shown; [ ] = dose if it differs, or a comment. The call rests on the fitted dose curve; in most records, active means well fitted curve in the direction sought with a large enough effect; inconclusive means small, poorly fitted or top-dose-only effect, or another doubt; inactive means no such curve, though single readings can be large; an effect the other way counts as inactive or inconclusive. Potency means the concentration at half of the fitted maximal effect.

SMILES | GLP-1R inv ag | PTHR1 agonist | HEK293 tox | GLP1R ag
CCCCOc1ccc(C(O)C(CN2CCOCC2)c2ccccc2)cc1 (configuration not stated) | 10µM* | -25% | 2% | -1%
Cc1cc(C)c2cc(CN(CCO)C(=O)Nc3ccc(F)cc3)c(=O)[nH]c2c1 | -2% | -43%[57.5 µM] | 9% | 7%
C=CCOC(=O)C1=C(C)NC(C)=C(C(=O)OCC=C)C1/C=C/c1ccccc1 | 5µM* | -13% | -26% | 3%
Cc1ccc(S(=O)(=O)N2[C@@H](c3ccc(Cl)cc3)C(C(=O)O)=CC[C@H]2c2ccc(Cl)c(Cl)c2)cc1 | 3.5µM* | -70% | -25% | -3%
COc1ccc(CNC(=O)C(=O)Nc2ccc(OC)cc2OC)cc1 | 7% | i | -20% | .
Cc1ccc(Cn2ncc3c(NCCN(C)C)ncnc32)cc1 | -1% | i | 22% | -2%
COc1ccc(C2N=C(N)Nc3nc4ccccc4n32)cc1 (configuration not stated) | 4% | 50µM* | 10% | .
CCSc1nnc([C@H](Cc2ccccc2)NC(=O)OC(C)(C)C)o1 | ? | -16%[57.5 µM] | 2% | 1%
Cc1ccc(C)c(CSc2cn(CCNC(=O)c3cccs3)c3ccccc23)c1 | ? | -24% | 2% | -6%
COc1cccc(NC(=O)c2ccc3nc(Cc4ccccc4)oc3c2)c1 | 10µM* | -25% | ? | .
Cc1cc(C(=O)CN2C(=O)c3ccccc3S2(=O)=O)c(C)n1-c1ccccc1 | 1.4µM* | -17%[57.5 µM] | 8% | -17%
O=C(c1ccc(Cl)cc1)N(Cc1ccco1)Cc1ccco1 | -30% | 10% | 4% | .
CSc1ccc(CN(C)C(=O)c2cc(S(=O)(=O)NCc3ccccc3)ccc2C)cc1 | ? | -22% | -3% | -4%
COCCN1CN(S(=O)(=O)c2ccccc2)c2nc3ccccc3nc21 | 7% | -3%[57.5 µM] | 1% | 5%
O=C(Nc1cc(S(=O)(=O)N2CCCCC2)ccc1O)c1ccccc1NS(=O)(=O)c1ccc(F)cc1 | ? | -37% | ? | 1%
COC(=O)c1cc2sc(C)cc2n1CC(=O)Nc1cccc(SC)c1 | -3% | i | -5% | .
Cc1cc(C)c2cc(CN(CCN(C)C)C(=O)Nc3ccccc3Cl)c(=O)[nH]c2c1 | 10µM* | i | -6% | -2%
O=c1c2ccccc2sn1-c1ccccc1 | 10µM* | -14% | ? | -8%
CCCSc1ncc(Cl)c(C(=O)Nc2c(C(=O)Nc3ccc(OC)cc3)oc3ccccc23)n1 | 13% | i | 7% | .
CC(=O)N[C@@H](CC(=O)O)C(=O)N[C@@H](CCC(=O)O)C(=O)O | . | . | . | 26%
CCOc1ccccc1C1CC(=O)NC(C)=C1C(=O)OCc1ccc(C)cc1 (configuration not stated) | -9% | -28% | 0% | -4%
CO[C@H]1[C@@H](O)[C@H](N)[C@@H](O[C@H]2O[C@@H]([C@H](C)N)CC[C@H]2N)[C@H](O)[C@@H]1N(C)C(=O)CN | . | . | . | -2%
COc1ccc(Cl)cc1-c1cc(C(=O)NC2CCCCC2)[nH]n1 | ? | i | -15% | 23%
CCOC(=O)N1CCN(C(=O)c2ccc3c(=O)n(Cc4ccc(Cl)cc4)c(=S)[nH]c3c2)CC1 | 2µM* | -13% | -17% | 1%
CCO[C@@H]1OC(C(=O)N2CCCCCCC2)=C[C@H](c2ccc(C(F)(F)F)cc2)[C@H]1CCCO | 10µM* | -5% | 1% | 20%
SMILES | GLP-1R inv ag | PTHR1 agonist | HEK293 tox | GLP1R ag
CC(=O)OC1CCC2(C)C(COc3ccc4ccc(=O)oc4c3)C(C)(O)CCC2C1(C)C (configuration not stated) | 11µM* | i | -16% | -1%
CCc1ccc(N2C=C(C(=O)OC)C(c3cccc4ccccc34)C(C#N)=C2N)cc1 (configuration not stated) | 1µM* | -52% | -13% | .
Cc1cc(C)c2nc(N3CCC(C(=O)NCC4CCCO4)CC3)sc2c1 (configuration not stated) | ? | -16% | -2% | -1%
CC(=O)c1cccc(Nc2nc(-c3cccc(C)c3)nc3ccccc23)c1 | ? | -47% | -3% | .
CCC1=NN(C(=O)c2ccc([N+](=O)[O-])cc2)C(O)(c2ccccc2)C1 (configuration not stated) | 0.79µM* | -26% | ? | 11%
O=C(NCCSCc1ccc(Cl)cc1Cl)c1ccc(CN2CCOCC2)cc1 | 10µM* | -4%[57.5 µM] | 2% | 1%
CCO[C@H]1OC(C(=O)NCc2nc3ccccc3[nH]2)=C[C@@H](C)[C@@H]1CCCO | -6% | i | -9% | -1%

From PubChem
